# Assay results as given in the supplement of paper PMC7411640.
# Structures can show the parent of a compound that is named as a salt.
# Tested on: MDA-MB-468
# Assay: phospho-S6 immunofluorescence (DAPI-normalised), per-plate z-score; higher = higher phospho-S6 signal (less pathway suppression)
# Conditions: 24 h
# Experimental: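 GPCR-targeted compound library (MedChemExpress HY-L006) tested on MDA-MB-468 PTEN-null TNBC cells in 384-well plates at 0.1, 1 or 10 uM, combined with vehicle, GDC0941 450 nM or lapatinib 1 uM, for 24 h. Phospho-S6 (S240/244) immunofluorescence normalised to DAPI and expressed as a per-plate z-score; values are the mean of biological triplicates.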
Compound,phospho-S6 immunofluorescence (z-score) (co-treatment: GDC0941 450 nM),phospho-S6 immunofluorescence (z-score) (co-treatment: lapatinib 1 uM),phospho-S6 immunofluorescence (z-score) (co-treatment: vehicle)
CN(C)CCOC(C)(c1ccccc1)c1ccc(Cl)cc1 (configuration not stated) [Chlorphenoxamine] (compound 10 µM),-4.26,-7.36,-4.5
Clc1ccc2c(c1)CCc1cccnc1C2=C1CCNCC1 [Desloratadine] (compound 10 µM),-0.48,-1.96,0.51
COc1ccccc1Oc1c(NS(=O)(=O)c2ccc(C(C)(C)C)cc2)nc(-c2ncccn2)nc1OCCO [Bosentan] (compound 10 µM),0.53,0.78,1.05
CS(=O)(=O)c1cc(F)cc2c3c(n(Cc4ccc(Cl)cc4)c12)[C@@H](CC(=O)O)CC3 [Laropiprant] (compound 10 µM),0.48,0.81,0.75
C[N+]1(C)CCC(=C(c2ccccc2)c2ccccc2)CC1 [Diphenmanil (methylsulfate)] (compound 10 µM),0.46,0.06,0.8
CN1CCN(c2cc(-c3ccccc3)nc(N)n2)CC1 (compound 10 µM),0.39,0.06,1.14
N[C@@H](CCC(=O)O)C(=O)[O-].[Na+] [L-Glutamic acid monosodium salt] (compound 10 µM),0.12,-0.6,-0.39
C[C@@H]1CCCN1CCc1cc2cc(-c3ccc(C#N)cc3)ccc2o1 (compound 10 µM),-3.3,-4.56,-0.97
CC(C)NCC(O)c1ccc(O)c(O)c1 (configuration not stated) [Isoprenaline (hydrochloride)] (compound 10 µM),0.63,2.74,1.65
NC[C@H](O)c1ccc(O)c(O)c1 [Norepinephrine (bitartrate monohydrate)] (compound 10 µM),0.52,1.81,0.17
O=C(Nc1ccccc1)C12CC1C(=NO)c1ccccc1O2 (configuration not stated) (compound 10 µM),-0.19,-0.81,0.75
Cc1nc2n(c(=O)c1CCN1CCC(c3noc4cc(F)ccc34)CC1)CCCC2O (configuration not stated) [Paliperidone] (compound 10 µM),0.37,0.36,0.5
CC(C[N+](C)(C)C)OC(N)=O (configuration not stated) [Bethanechol (chloride)] (compound 10 µM),0.67,0.01,0.6
Clc1ccc(Cn2c(CN3CCCC3)nc3ccccc32)cc1 [Clemizole (hydrochloride)] (compound 10 µM),-3.06,0.26,-1.37
